Screening results as filed in PubChem BioAssay.
Peg3 prom inh-1: inhibitors of Peg3 promoter | HeLa PEG-Prom luciferase reporter, luminescence, overnight | inhibition, % at 20 µM | 360,000 tested, 1.7% active;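 active = inhibition of at least 50% at 20 µM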
CF NFkB block: blocks PAF-induced NF-kB reporter in cystic fibrosis cells; KKLEB NF-kB-GFP reporter, GFP fluorescence overnight; inhibition, % at 5 µM; 360,000 tested, 0.86% active; AID 588850;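 active = at least 50% inhibition at 5 µM, scaled per plate between neutral and stimulator controls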;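 also: PAF is a Pseudomonas aeruginosa culture filtrate used as stimulus; plate controls were PAF-stimulated DMSO wells for no effect and unstimulated DMSO wells for full effect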
KKLEB cytotox: reduces viability of KKLEB cystic fibrosis airway cells | KKLEB CF airway cells viability, ATPlite luminescence, overnight; hits give low values; cells stimulated with P. aeruginosa culture filtrate | activity change (cytotoxicity), % at 5 µM | 360,000 tested, 0.36% active | AID 602141;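 active = corrected activity change at or below -50% at 5 µM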
TWEAK Fn14 block: TWEAK-Fn14 signaling inhibition. TWEAK-stimulated Fn14 reporter cells, luciferase luminescence, 8 h. inhibition, % at 10 µM. 360,000 tested, 2% active. AID 1159606; in the data active = inhibition above about 50%
HIF-2a block: inhibitors of HIF-2a. AID 624352. inhibition, % at 18.8 µM. 786-0 RCC cells HIF-2a reporter, luciferase luminescence, overnight. 360,000 tested, 0.72% active;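 active = inhibition of the luminescence signal of 40% or more relative to plate controls, in a single-dose primary screen at 18.75 µM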
TROY signal inh: TROY signaling inhibition | Q293 LMP1-TROYcd NF-kB luciferase reporter, 4 h | inhibition, % at 10 µM | 360,000 tested, 0.98% active;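 active = compounds whose plate-normalised and pattern-corrected inhibition of the luciferase reporter signal at the single screening dose is 50% or more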
Peg3 prom inh-2: Peg3 promoter inhibition confirmation. shares compounds with Peg3 prom inh-1. HeLa PEG-Prom luciferase reporter, luminescence, overnight. inhibition, % at 20 µM. 1,300 tested, 84% active. AID 602417;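 active = at 20 µM dose, 40% or more inhibition averaged across four replicates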
The depositor's hits bear a star. This is a sample that favours compounds with a hit; in the whole collection about 4% have one here.

What do the screens show for `O=C(NC1CC2CCCC(C1)N2Cc1ccc(F)cc1)c1ccc(F)cc1` (stereo not given)?
Peg3 prom inh-1: 8.1; CF NFkB block: 4.6; KKLEB cytotox: -5.6; TWEAK Fn14 block: 22.1; HIF-2a block: 13.9; TROY signal inh: 8.3

Results for CC1(C)CC(NCCN2CCN(C3=CC(=C(C#N)C#N)CC(C)(C)C3)CC2)=CC(=C(C#N)C#N)C1 ?
Peg3 prom inh-1: 50.5*; CF NFkB block: 8.6; KKLEB cytotox: -8.6; TWEAK Fn14 block: 22.0; HIF-2a block: 8.8; TROY signal inh: 22.7; Peg3 prom inh-2: 44.0*

Results for COCC(=O)OCC(=O)N1N=C(c2ccc(Cl)cc2)CC1c1ccco1 (stereo not given) ?
Peg3 prom inh-1: -6.8; CF NFkB block: 14.5; KKLEB cytotox: 10.9; TWEAK Fn14 block: 42.2; HIF-2a block: 5.2; TROY signal inh: 24.3

How did CCCOc1ccc2cc(-c3ccccn3)c(=O)oc2c1 do in these assays?
Peg3 prom inh-1: 74.4*; CF NFkB block: -13.5; KKLEB cytotox: -45.8; TWEAK Fn14 block: 93.3*; HIF-2a block: 55.1*; TROY signal inh: 63.6*; Peg3 prom inh-2: 68.0*

What do the screens show for `CCCCc1ccc(-c2ccc(Br)cc2)nc1`?
Peg3 prom inh-1: -336.0; CF NFkB block: -27.9; KKLEB cytotox: 6.9; TWEAK Fn14 block: 1.1; HIF-2a block: -319.1; TROY signal inh: 0.9

What do the screens show for `COc1cccc(CNc2nc(NCC3CC3)nc3ccsc23)c1`?
Peg3 prom inh-1: 15.8; CF NFkB block: -14.1; KKLEB cytotox: -26.8; TWEAK Fn14 block: -21.1; HIF-2a block: 15.3; TROY signal inh: 22.9

How did N#Cc1cccc(NC(=O)c2cc(C3CCCCN3C(=O)c3ccc4c(c3)CCO4)on2)c1 (stereo not given) do in these assays?
Peg3 prom inh-1: 7.5; CF NFkB block: -10.3; KKLEB cytotox: 16.9; TWEAK Fn14 block: 8.0; HIF-2a block: 8.0; TROY signal inh: -0.1

How did C=CCC(NC(=O)N(C)C)(C(=O)OC)C(C)O (stereo not given) do in these assays?
HIF-2a block: 14.5

How did c1cc2c3c(cccc3c1)NC1(CCC3(CC1)Nc1cccc4cccc(c14)N3)N2 do in these assays?
Peg3 prom inh-1: 76.0*; CF NFkB block: -27.6; KKLEB cytotox: -0.2; TWEAK Fn14 block: 26.8; HIF-2a block: -15.1; TROY signal inh: 2.4; Peg3 prom inh-2: 75.0*

How did CCCCN(C)C(=O)c1ccc(Nc2nc(C(N)CCc3ccccc3)cs2)nc1 (stereo not given) do in these assays?
Peg3 prom inh-1: 60.7*; CF NFkB block: -12.2; KKLEB cytotox: 2.0; TWEAK Fn14 block: -28.3; HIF-2a block: -14.3; TROY signal inh: 7.3; Peg3 prom inh-2: 82.9*

Results for O=C(NCC1CCCO1)C(c1ccc(F)cc1)N(C(=O)Cn1nnc(-c2ccc(F)cc2)n1)c1cccc(O)c1 (stereo not given) ?
Peg3 prom inh-1: 55.7*; CF NFkB block: 5.2; KKLEB cytotox: -11.7; TWEAK Fn14 block: 27.7; HIF-2a block: 18.8; TROY signal inh: 8.1; Peg3 prom inh-2: 51.0*

Results for COc1ccc(S(=O)(=O)N(C)C[C@H]2Oc3c(NC(=O)Nc4c(C)noc4C)cccc3C(=O)N([C@@H](C)CO)C[C@H]2C)cc1 ?
Peg3 prom inh-1: -3.2; CF NFkB block: -14.5; KKLEB cytotox: 1.9; TWEAK Fn14 block: 3.9; HIF-2a block: 5.1; TROY signal inh: 10.4

How did COc1ccc(S(=O)(=O)N2c3ccccc3OCC2c2ccccc2)cc1 (stereo not given) do in these assays?
Peg3 prom inh-1: 50.1*; CF NFkB block: 11.6; KKLEB cytotox: -12.6; TWEAK Fn14 block: 79.2*; HIF-2a block: 29.4; TROY signal inh: 40.9; Peg3 prom inh-2: 45.7*

Results for Cc1ccc(N2CC(C(=O)Nc3nnc(SCCN4CCOCC4)s3)CC2=O)cc1 (stereo not given) ?
Peg3 prom inh-1: 4.8; CF NFkB block: -14.8; KKLEB cytotox: 16.3; TWEAK Fn14 block: 7.7; HIF-2a block: 4.6; TROY signal inh: -16.2

How did CC(C)CC(=O)/C(=C/c1ccc(N(C)C)cc1)n1cncn1 do in these assays?
Peg3 prom inh-1: -9.2; CF NFkB block: -7.1; KKLEB cytotox: 3.9; TWEAK Fn14 block: 17.2; HIF-2a block: -1.3; TROY signal inh: -4.8

What do the screens show for `CCc1ccc(/C=C2\SC(=S)N(CCCC(=O)NC3=NCCS3)C2=O)cc1`?
Peg3 prom inh-1: 72.3*; CF NFkB block: 5.4; KKLEB cytotox: -18.0; TWEAK Fn14 block: 91.7*; HIF-2a block: 82.8*; TROY signal inh: 77.1*; Peg3 prom inh-2: 70.5*

What do the screens show for `CCOCCCNC(=O)/C=C1\Sc2ccccc2N(Cc2ccccc2F)C1=O`?
Peg3 prom inh-1: -24.8; CF NFkB block: 11.8; KKLEB cytotox: -15.9; TWEAK Fn14 block: -6.6; HIF-2a block: 5.0; TROY signal inh: -2.5

What do the screens show for `CCc1ccc(/C=C2\SC(=S)N(CCCC(=O)Nc3cc(C)on3)C2=O)cc1`?
Peg3 prom inh-1: 71.6*; CF NFkB block: -12.3; KKLEB cytotox: 5.7; TWEAK Fn14 block: 69.9*; HIF-2a block: 76.9*; TROY signal inh: 80.5*; Peg3 prom inh-2: 66.1*

What do the screens show for `CCC(C)NC(=O)c1c(N)n(/N=C/c2cccnc2)c2nc3ccccc3nc12` (stereo not given)?
Peg3 prom inh-1: 50.4*; CF NFkB block: -2.4; KKLEB cytotox: -6.0; TWEAK Fn14 block: 51.2*; HIF-2a block: -43.8; TROY signal inh: -15.2; Peg3 prom inh-2: 15.5

Results for CCOC(=O)Cn1cc(C#N)c2ccccc21 ?
Peg3 prom inh-1: 2.8; CF NFkB block: 16.7; KKLEB cytotox: -13.6; TWEAK Fn14 block: 14.8; HIF-2a block: 10.7; TROY signal inh: -1.2

What do the screens show for `Cc1c(NC(=O)c2ccc(C(=O)Nc3c(C)n(C)n(-c4ccccc4)c3=O)cc2)c(=O)n(-c2ccccc2)n1C`?
Peg3 prom inh-1: 8.4; CF NFkB block: -12.9; KKLEB cytotox: 2.5; TWEAK Fn14 block: -6.2; HIF-2a block: 21.6; TROY signal inh: -22.6

What do the screens show for `CCNC(=O)C1(C)CCN(C(=O)c2ccc3ccccc3c2)C1` (stereo not given)?
Peg3 prom inh-1: -1.5; CF NFkB block: 0.7; KKLEB cytotox: -4.3; TWEAK Fn14 block: -0.8; HIF-2a block: -0.2; TROY signal inh: -13.0

What do the screens show for `CN1C(=O)C(C)(C)c2cc(S(=O)(=O)N(C)Cc3ccccc3)ccc21`?
Peg3 prom inh-1: 2.3; CF NFkB block: 24.5; KKLEB cytotox: -12.8; TWEAK Fn14 block: 20.3; HIF-2a block: -12.9; TROY signal inh: 11.6

How did NC(c1csc(Nc2nccc(C(F)(F)F)n2)n1)C1CCCCC1 (stereo not given) do in these assays?
Peg3 prom inh-1: 82.5*; CF NFkB block: -3.9; KKLEB cytotox: -0.1; TWEAK Fn14 block: -15.7; HIF-2a block: -0.7; TROY signal inh: 5.7; Peg3 prom inh-2: 94.0*
